A549 tox-1 – kills or reduces viability of A549 cells in Nrf2 counter-screen; actives 0.16% (n = 390,000); A549 ARE-Fluc cells, CellTiter-Fluor viability, 18-24 h; AID 504648; Potency, µM (highest dose often 46 µM), for inactives: at the highest dose activity change, negative = cytotoxicity, most hits filed as inhibitors; note: % is set by controls: 0 for no effect and ±100 for the full control effect
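Cytotoxicity counterscreen: CellTiter-Fluor fluorescence was measured in A549 ARE_Fluc cells after 18-24 h of compound exposure in a concentration series. The subsequent BugLite luminescent read reports ARE-luciferase activity.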
Nrf2 block – inhibitors of Nrf2 signaling | AID 504444 | Potency, µM (titrated, usually from 46 µM), without a hit: at the highest dose activity change, negative = inhibition, hits mostly inhibitors | A549 ARE-Fluc reporter, luciferase luminescence, 18-24 h | actives 2.1% (n = 360,000); note: % is set by controls: 0 for no effect and ±100 for the full control effect; nearly all actives have a fitted effect of over 60% in size
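A549 ARE_Fluc cells, 5000/well, 5% FBS OPTI-MEM; compounds in dose-response, 18-24 h at 37 °C/5% CO2; CellTiter-Fluor viability read (Ex 405/Em 525), then BugLite luciferase luminescence = Nrf2 activity.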
Nrf2 ARE act – Nrf2 pathway activation; actives 0.31% (n = 410,000); Potency, µM (doses to about 46.1 µM), for inactives: top-dose activation, most hits filed as activators; AREc32 ARE-luciferase reporter (MCF7-derived line), luminescence, 24 h; AID 624171; note: % of control where 0% means no effect; nearly all actives have a fitted effect of over 65% in size
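Luciferase luminescence (Steady-Glo, 30 min at room temperature) served as the read-out of ARE activation in AREc32 cells treated with compounds for 24 hr at 37 deg C.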
ATXN2 expr inh – ATXN2 expression inhibition. HEK-293 ATXN2-luciferase reporter, luminescence, 24 h. Potency, µM (series often up to 57 µM), for inactives: at the top dose activity change, negative = inhibition, usual class: inhibitors. actives 0.72% (n = 360,000). AID 1745845; note: % is set by controls: 0 for no effect and ±100 for the full control effect; nearly all actives have a fitted effect of over 55% in size
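qHTS (up to 57 uM final) was run with 24 h compound exposure of reporter cells at 37 °C. Each well was multiplexed: SteadyGlo luminescence measured ATXN2-luciferase expression after a fluorogenic Gly-Phe-AFC viability readout (25 uM final).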
ATXN viability – reduces viability in counter-screen for ATXN expression inhibitors; actives 0.49% (n = 400,000); S2 cells (HEK-293 line with an ATXN2-luciferase reporter) viability, CellTiter-Fluor protease fluorescence, 24 h; Potency, µM (highest dose often 56.7 µM), hits mostly cytotoxic; note: nearly all actives have a fitted effect of over 40% in size
FLuc enzyme inh – counter-screen for Nrf2 inhibitors: firefly luciferase enzyme inhibition; shares compounds with Nrf2 block; purified firefly luciferase, luminescence inhibition; Potency, µM (series often up to 57.5 µM), inactives show at the top dose activity change, negative = inhibition, usual class: inhibitors; actives 4% (n = 1,400); note: % is set by controls: 0 for no effect and ±100 for the full control effect; nearly all actives have a fitted effect of over 65% in size
Target sequence (P08659 whole entry, looked up): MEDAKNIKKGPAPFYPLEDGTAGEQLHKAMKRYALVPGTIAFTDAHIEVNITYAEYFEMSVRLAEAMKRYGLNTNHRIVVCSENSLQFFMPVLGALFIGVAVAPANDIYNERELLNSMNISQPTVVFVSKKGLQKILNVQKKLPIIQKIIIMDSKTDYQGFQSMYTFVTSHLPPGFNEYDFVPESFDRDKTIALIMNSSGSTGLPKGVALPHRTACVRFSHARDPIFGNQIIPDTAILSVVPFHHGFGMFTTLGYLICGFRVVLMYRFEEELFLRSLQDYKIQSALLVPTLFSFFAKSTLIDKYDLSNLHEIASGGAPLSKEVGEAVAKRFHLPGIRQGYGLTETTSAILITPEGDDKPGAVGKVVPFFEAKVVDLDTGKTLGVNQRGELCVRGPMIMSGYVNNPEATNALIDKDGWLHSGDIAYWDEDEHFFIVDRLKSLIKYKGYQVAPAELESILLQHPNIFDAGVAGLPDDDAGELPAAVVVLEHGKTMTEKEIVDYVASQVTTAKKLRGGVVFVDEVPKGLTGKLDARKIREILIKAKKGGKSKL
A549 tox-2 – A549 cytotoxicity, Nrf2 inhibitor counterscreen. shares compounds with Nrf2 block. A549 ARE-Fluc cells, cytotoxicity counterscreen. Potency, µM (highest dose often 46.1 µM), for the others: at the top dose activity change, negative = cytotoxicity, usual class: inhibitors. actives 2% (n = 1,400);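 note: cells exposed to compounds for 18 to 24 hours; % is set by controls: 0 for no effect and ±100 for the full control effect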
Nrf2 ARE inh – reduces Nrf2 ARE reporter signal in A549 cells | shares compounds with Nrf2 block | A549 ARE-firefly luciferase reporter, luminescence | Potency, µM (highest dose often 46.1 µM), without a hit: at the top dose activity change, negative = inhibition, hits mostly inhibitors | actives 74% (n = 1,400) | AID 720524; note: % is set by controls: 0 for no effect and ±100 for the full control effect; nearly all actives have a fitted effect of over 65% in size
* = called active by the depositor; i = inactive; ? = inconclusive; / = no result shown; [ ] = another dose, or the depositor's remark. Compounds with a hit are over-represented: about 2.9% of the library has one in this group of screens. Calls come from the whole dose curve; as a rule, active = well fitted curve in the direction sought with a large enough effect; inconclusive = small, poorly fitted or top-dose-only effect, or another doubt; inactive = no such curve, though single readings can be large; an effect the other way counts as inactive or inconclusive. Potency is the fitted concentration of half-maximal effect.

SMILES | A549 tox-1 | Nrf2 block | Nrf2 ARE act | ATXN2 expr inh | ATXN viability | FLuc enzyme inh | A549 tox-2 | Nrf2 ARE inh
CC(C)(C)n1ncc2c(=O)n(Cc3ccc(-c4ccccc4C#N)cc3)cnc21 | / | / | / | / | / | -11% | -9% | 9.2µM*
CCN(CC)S(=O)(=O)c1cc(NC(=O)CNc2cccc(S(=O)(=O)N3CCCC3)c2)ccc1C | -19% | 5.2µM* | 3% | -30% | ? | 0% | -22% | 8.2µM*
CCCNC(=O)C1CC(c2ccccc2[N+](=O)[O-])=NO1 (stereo not drawn) | 16% | 6% | 8% | 20% | i | / | / | /
CC(=O)c1ccc(-c2ccc([C@H]3[C@H]4C=CC[C@@H](C)[C@@H]4C(=O)N3Cc3ccccc3)c(F)c2)cc1 | 2% | ? | 0% | -34% | i | / | / | /
COC(=O)C1Cc2c([nH]c3ccccc23)C2CCC(=O)N12 (stereo not drawn) | / | / | 2% | / | i | / | / | /
C/C(=N\Nc1nc(-c2ccccn2)nc2ccccc12)c1ccc(F)cc1 | 0% | -10% | -1% | / | ? | / | / | /
CS(=O)(=O)N1CCCc2cc(C(=O)Nc3cccc(C(F)(F)F)c3)ccc21 | -28% | 9.2µM* | 1% | / | / | ? | -16% | ?
COc1ccc(C(=O)C2CCCN(S(=O)(=O)c3ccc(C(C)=O)cc3)C2)c(C)c1 (stereo not drawn) | -14% | 8.2µM* | 0% | ? | i | 5% | -2% | /
COc1ccc(CNc2ncnc3onc(C)c23)cc1 | 2% | 4.1µM* | 0% | / | / | -1% | 1% | ?
CC12CCC(=O)C=C1CCC1C3CC(O)C(O)(C(=O)CO)C3(C)CC(O)C12F (stereo not drawn) | -1% | 0.1µM* | 2% | -5% | i | 4% | -9% | 0.052µM*
CCCc1c(-c2ccc(Cl)cc2)ncn1Cc1ccccc1OC | / | / | -1% | ? | / | / | / | /
Cc1cc(C)cc(N(C)S(=O)(=O)c2nnc(NC(=O)COc3ccc(Cl)cc3)s2)c1 | -19% | ? | -1% | / | / | / | / | /
COc1ccc(Cc2[nH]n3c(=O)cc(C)nc3c2-c2ccccc2)cc1 | -3% | ? | 1% | ? | ? | / | / | /
O=C1COc2ccc(S(=O)(=O)CCC(=O)N3CCN(c4cccc(Cl)c4)CC3)cc2N1 | 25% | ? | 2% | / | i | / | / | /
COc1ccccc1Nc1nc(-c2sc(NC(=O)C(C)(C)C)nc2C)cs1 | -4% | 7.3µM* | 1% | -17% | i | ? | -18% | 21µM*
C[C@]12c3[nH]c4ccc(Cl)cc4c3CCN1C(=O)[C@@H](CC(=O)NCc1cccc(C(F)(F)F)c1)C[C@@H]2C(=O)N1CCCCC1 | ? | -95% | -3% | ? | / | / | / | /
Cc1cc(NC(=O)CSc2nc3c(sc4ccccc43)c(=O)n2CCCN2CCOCC2)n[nH]1 | ? | 7.3µM* | -1% | 1.4µM* | ? | 2% | ? | 10µM*
COCC(=O)Nc1cc(C(=O)NCC(C)C)ccc1Cl | 7% | -2% | 0% | 1% | i | / | / | /
Cc1cccc(C(=O)Nc2nc(-c3nnn(-c4cc(C)ccc4C)c3C)ns2)c1 | -14% | 9.2µM* | 0% | / | / | -15% | -14% | 7.3µM*
CCOC(=O)c1cc(C)n(CC2CCC(C(=O)Nc3ccc(Cl)cc3)CC2)c1C (stereo not drawn) | ? | 8.2µM* | 0% | / | / | -12% | -24% | 13µM*
CC(=O)c1ccc(NC(=O)CN2C(=O)NC(C)(c3ccc4c(c3)OCCO4)C2=O)cc1 (stereo not drawn) | -1% | 3% | 1% | / | i | / | / | /
CCOC(=O)c1sc(NC(=O)c2cccc(S(=O)(=O)N3CCc4ccccc43)c2)c(C#N)c1C | ? | 5.8µM* | 0% | ? | i | -18% | ? | 2.9µM*
Nc1nc(Cl)c2ncn(C3OC(CO)C(O)C3O)c2n1 (stereo not drawn) | 10% | -5% | 0% | -4% | i | / | / | /
CN(C)CCNC(=O)c1cc2c(s1)-c1ccc(Cl)cc1SC2 | 4% | 5.8µM* | -3% | / | ? | -1% | ? | 0.013µM*
COc1cc2sc3ccc(C#Cc4ccc(N)cc4)cc3c(=O)c2cc1OC | -21% | 4.6µM* | 5% | -5% | i | -22% | ? | 2.3µM*
SMILES | A549 tox-1 | Nrf2 block | Nrf2 ARE act | ATXN2 expr inh | ATXN viability | FLuc enzyme inh | A549 tox-2 | Nrf2 ARE inh
Cc1ccc(Cl)cc1NC(=O)Cn1cc(S(=O)(=O)Cc2ccccc2Cl)c2ccccc21 | -14% | -17% | 1% | / | / | / | / | /
Cc1oc(-c2ccc(C(=O)Nc3cccc(C(F)(F)F)c3)cc2)nc1CSc1ccccc1 | ? | 5.8µM* | -1% | / | / | -1% | -26% | 1.8µM*
Cc1ccc(-n2c(-c3ccc(Cl)cc3)c[n+]3c2CCC3)cc1 | -15% | 3.7µM* | 0% | -25% | ? | 3% | -2% | -36%
CCc1cc2c(=O)c(-c3nc(C)cs3)c(CCCC(=O)O)oc2cc1O | 1% | 0% | 3% | 13% | i | / | / | /
C[n+]1c2n(c3ccccc31)N=C(c1ccccc1)CS2 | ? | 3.7µM* | 8.9µM* | ? | i | 0% | -9% | /
Cc1ccc(-n2c(SCC(=O)N3CCCc4ccccc43)nnc2-c2cccnc2)c(C)c1 | 2% | -5% | -1% | -13%[11.3 µM] | i | / | / | /
C(=N\c1ncnc2sccc12)/NOCc1ccccc1 | 1% | / | 0% | -8% | i | / | / | /
COc1ccc(CCNc2c(C)c(C)nc3ncnn23)cc1 | ? | 1µM* | 0% | -32% | i | 0% | -22% | 2.1µM*
Cc1ccc(C(=O)NCCn2c(N)c(C#N)c3nc4ccccc4nc32)cc1 | 16% | -25% | 0% | -11% | i | / | / | /
CC1Sc2ccc(S(=O)(=O)N3CCN(c4ccccc4)CC3)cc2NC1=O (stereo not drawn) | -5% | 7.3µM* | 1% | / | ? | -1% | -5% | ?
O=C(Nc1ccc(S(=O)(=O)N2CCCCC2)cc1)c1ccc(CN2CCOCC2)cc1 | -4% | 4.6µM* | -1% | ? | ? | -1% | 2% | 7.3µM*
Cc1ccc(NS(=O)(=O)c2ccc(C(=O)NC3CCN(Cc4ccccc4)CC3)cc2)cc1 | ? | 5.8µM* | 5% | -33% | i | 2% | -24% | 7.3µM*

Source: PubChem BioAssay (National Center for Advancing Translational Sciences (NCATS))
